DAX1 inh-1 – DAX1 (NR0B1) inhibitors on StAR promoter, primary screen, cell-based, luminescence, SF-1 (NR5A1), full-length DAX-1; HEK293T StAR-luciferase reporter, SF-1/DAX-1 repression relief; inhibition, % at 6.8 µM; hit rate 1.1% among 370,000;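 active means inhibition above the mean over all tested compounds plus 3 SD, cut at about 3.6% in these data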;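 further: higher inhibition means more luminescence from relief of DAX-1 repression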
ssDAF12 agonist – S. stercoralis DAF-12 nuclear receptor activators, primary screen, cell-based, luminescence, HEK293, GRIP1 co-expression, lit1-tk-luc | HEK293 ssDAF-12/GRIP1 lit1-tk-luc reporter; % of 3 µM dafachronic acid response | activation, % at 6.8 µM | hit rate 1% among 370,000 | AID 652126, 2013;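 active means activation above the mean over all tested compounds plus 3 SD, cut at about 0.9% in these data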
hgDAF12 agonist – H. glycines DAF-12 receptor agonists, primary screen, cell-based, luminescence, HEK293, GAL4 fusion, UAS-luciferase. HEK293 GAL4-hgDAF12 UAS-luciferase reporter, agonist luminescence; normalized to butyrate control. hit rate 1.8% among 370,000. activation, % at 6.8 µM. Nuclear hormone receptor DAF-12 (Heterodera glycines), GAL4 fusion;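 active means activation above a cutoff set at the mean of all screened compounds plus 3 SD, cut at about 10% in these data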
hcDAF-12 act – H. contortus DAF-12 nuclear receptor activators, primary screen, cell-based, luminescence, HEK293, lit1-tk-luc reporter; HEK293 hcDAF-12 lit1-tk-luc reporter; 0% DMSO, 100% Δ7-dafachronic acid; activation, % at 6.8 µM; hit rate 1.4% among 370,000;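 active means activation above the mean of all tested compounds plus 3 SD, cut at about 5.5% in these data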
PolyA inhibitor – polyadenylation inhibitors in yeast reporter cells, primary screen, luminescence, S. cerevisiae | S. cerevisiae SKY197-pL101 polyadenylation reporter, beta-gal luminescence; efflux-impaired pdr1/pdr3 knockout yeast; score 100 = 6 SD above DMSO | activity score, % at 12 µM | hit rate 0.02% among 300,000 | AID 1875, 2009;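 active means lowest replicate activity score at least 50, where 100 means six control SD above control mean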;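 further: yeast exposed to compound for 9 h at 30 °C; higher score means more reporter readthrough which indicates perturbed polyadenylation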
DAX1 inh-2 – DAX1 (NR0B1) inhibitors, primary screen, cell-based, HEK293, Gal4-DAX1, luciferase luminescence. hit rate 0.99% among 340,000. inhibition, % at 6.75 µM. HEK293 Gal4-DAX1 luciferase reporter. Nuclear receptor subfamily 0 group B member 1 (Homo sapiens), P51843;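 active means inhibition above the mean over all tested compounds plus 3 SD, cut at about 4.2% in these data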;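 further: inhibition shows as a rise in luminescence from relieved DAX1 repression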
Target sequence (P51843 207-470 limits assumed): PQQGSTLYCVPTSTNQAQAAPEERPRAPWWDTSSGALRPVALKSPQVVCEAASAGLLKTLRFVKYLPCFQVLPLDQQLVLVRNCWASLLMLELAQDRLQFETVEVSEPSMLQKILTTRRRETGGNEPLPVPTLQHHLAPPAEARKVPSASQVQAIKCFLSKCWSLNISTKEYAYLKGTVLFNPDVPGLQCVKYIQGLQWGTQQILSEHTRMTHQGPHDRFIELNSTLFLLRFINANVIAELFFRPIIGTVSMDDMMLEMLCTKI
Of the large screens only hits and unclear results are named; the others gave an inactive call. A selection: hits, their analogues and other compounds. The true share with any hit is near 4.1%.

O=C(/C=C/c1ccc(Cl)cc1Cl)N1CCc2ccccc21	hgDAF12 agonist 13.1
COC(=O)[C@H](C(C)C)N1Cc2nnn(Cc3ccccc3)c2C=CS1(=O)=O	none (no result: PolyA inhibitor, DAX1 inh-2)
CC(=O)CCN1CCSCCS1(=O)=O	none (no result: PolyA inhibitor, DAX1 inh-2)
Cn1c(=O)c(C(=O)COC(=O)c2cc(-c3ccco3)nc3ccccc23)c(N)n(CC2CC2)c1=O	none (no result: DAX1 inh-1, ssDAF12 agonist, hgDAF12 agonist, hcDAF-12 act, DAX1 inh-2)
Cc1cc(C)nc(NC(=O)/C=C/c2ccccc2Cl)c1	hgDAF12 agonist 12
O=C(COc1ncnc2cc(Cl)ccc12)c1ccc2c(c1)OCCO2	PolyA inhibitor inconclusive, DAX1 inh-2 4.8
OCCC1CN(CC#Cc2ccccc2)CCN1Cc1ccccc1F (stereo not drawn)	ssDAF12 agonist 1.6
C=CCN1C(=O)[C@@H](CC(=O)NCc2cccc3ccccc23)[C@]2(C(=O)OCC)CCCCC/C=C/12	none (no result: PolyA inhibitor, DAX1 inh-2)
COc1ccccc1N1CCN(/N=C\c2ccccc2)CC1	DAX1 inh-2 5.1
CCCC[C@H](C(=O)N(C)c1cccc(OC)c1)[C@@H](O)c1ccc(Cl)cc1	none (no result: PolyA inhibitor, DAX1 inh-2)
Cc1c(C(=O)Nc2cccc(F)c2)cnn1-c1ccccc1	ssDAF12 agonist 1.6, hgDAF12 agonist 10
COc1ccc(-c2cc(C(=O)Nc3cccnc3Cl)no2)cc1	none
N/C(=N\OC(=O)c1ccc(Cl)cc1Cl)c1cccnc1	hgDAF12 agonist 11
C(=N\Nc1ncnc2nc[nH]c12)/c1cccs1	DAX1 inh-2 5.7
CCC(C)n1c(=S)[nH]c2c(sc3ccc([N+](=O)[O-])cc32)c1=O (stereo not drawn)	ssDAF12 agonist 3.4
O=C(O)c1nn(-c2cccc(Cl)c2)c(=O)cc1O	ssDAF12 agonist 1.2
Cc1onc(-c2ccc(Cl)cc2)c1-c1ccn(S(=O)(=O)c2cccc(Cl)c2)n1	none (no result: PolyA inhibitor, DAX1 inh-2)
Cc1ccc(-n2ncc3c(SCc4ccccc4)ncnc32)cc1	hgDAF12 agonist 12, hcDAF-12 act 6.5
CCc1noc(C)c1C(=O)Nc1nc2c(C)cccc2s1	none
CCOC(=O)N1CCN(C(=O)C[C@H]2C[C@@]3(C(=O)OC)C(=C[C@H](C(C)(C)C)O[C@@H]3C)N(Cc3ccco3)C2=O)CC1	none (no result: PolyA inhibitor, DAX1 inh-2)
O=C(NC(=S)Nc1ccc(Br)cn1)c1cncc(Br)c1	none
Clc1ccc(OCc2noc(-c3ccsc3)n2)c(Cl)c1	hgDAF12 agonist 10.6, DAX1 inh-2 8.3
CCC[C@H]1[C@@H](NC(=O)C2CCOC2)CC[C@@]23CCCN2C(=O)CCC[C@@H]13 (stereo partly drawn)	none (no result: DAX1 inh-1, PolyA inhibitor, DAX1 inh-2)
CCC(=O)N1CCN=C1SCc1ccccc1Cl	none
COC(=O)c1ccc2nc(-c3ccccc3)c(Cc3ccc(C)cc3)n2c1	ssDAF12 agonist 0.9 (no result: PolyA inhibitor, DAX1 inh-2)
O=C(COC(=O)c1cc[n+]([O-])cc1)Nc1ccc(SC(F)F)cc1	ssDAF12 agonist 1.2
Cc1ccc(OCCCCN2CCC(C)CC2)c(Br)c1	none
CC(=O)c1csc(COc2ccc(Cl)cc2)n1	DAX1 inh-2 9.3
Cc1ccc(Cl)cc1N1C(=O)CC(Sc2ncccn2)C1=O (stereo not drawn)	DAX1 inh-2 4.7
O=C(Cc1c[nH]c2ccccc12)Nc1nc2ccccc2[nH]1	ssDAF12 agonist 1.9
c1cncc(CSc2ccc(-c3cccs3)nn2)c1	hgDAF12 agonist 12
O=C(CCN1C(=O)c2ccccc2C1=O)Nc1ccc(-c2nc3ccccc3s2)cc1	none
Cc1cccc(Cl)c1-n1nnnc1C1(C)CSCC(=O)N1Cc1ccc(F)cc1 (stereo not drawn)	none (no result: PolyA inhibitor, DAX1 inh-2)
O=C(OCC(=O)c1c[nH]c2ccccc12)c1cccc(S(=O)(=O)N2CCCCCC2)c1	ssDAF12 agonist 1.1
O=C(Nc1ccccc1C(=O)NC1CCCC1)NC1CCCC1	DAX1 inh-2 5.8
O=C1OC(c2ccccc2)(c2cc(Br)ccc2O)c2ccccc21 (stereo not drawn)	none (no result: PolyA inhibitor)
COc1ccc(OCC(=O)Nc2nc3c(s2)CCCC3)cc1	none
COC(=O)c1ccc2nc(-c3ccc(C)cc3)c(Cc3ccccc3)n2c1	none (no result: PolyA inhibitor, DAX1 inh-2)
O=C(O)CSCC(=O)Nc1ccccn1	DAX1 inh-2 5.4
CC(=O)c1ccc(NC(=O)C2CCCC2)cc1	DAX1 inh-2 6.0
CCOC(=O)c1[nH]c2ccccc2c1NC(=S)Nc1cccc(C)c1C	hcDAF-12 act 6.2
Cc1cccc(NC(=O)/C(C#N)=C/c2ccccc2O)n1	none
Cc1cccc(NC(=O)Nc2cc(C)cc(C)n2)c1	hgDAF12 agonist 13
Cc1cc(C(=O)NNc2ccccc2F)no1	DAX1 inh-2 7.2
O=C(CCC(=O)CCN1CCCCC1)CCN1CCCCC1	none
CN(C)c1ccc(-c2nc3ccccc3n2C)cc1	DAX1 inh-1 4.0
OCc1c[nH]c2ccccc12	hcDAF-12 act 6.0 (no result: PolyA inhibitor)
Nc1ccc(-c2nnc(-c3ccc(N)cc3)o2)cc1	DAX1 inh-2 4.4
O=c1c(-c2ccccc2)nc2ccccc2n1C(c1ccccn1)c1nc2ccccc2[nH]1 (stereo not drawn)	none (no result: PolyA inhibitor, DAX1 inh-2)
COc1ccc(N2CCN(C3CCCN(S(=O)(=O)c4ccccc4)C3)CC2)cc1 (stereo not drawn)	none
Cn1c(-c2ccc(Br)o2)nc2cc(Br)ccc21	DAX1 inh-2 4.5 (no result: PolyA inhibitor)
CCc1nc2ccc(C(=O)N(C)CCCN(C)C)cn2c1N(C)C(=O)C1CCCCC1	none (no result: PolyA inhibitor, DAX1 inh-2)
CCOc1cccc(C(=O)Nc2cccc(C(C)=O)c2)c1	none
CCOC1=C2CN(S(=O)(=O)c3ccc(C)cc3)[C@H](c3ccccc3)C[C@H]2[C@H]2C(=O)N(c3ccccc3)C(=O)[C@H]2C1	DAX1 inh-1 4.0 (no result: PolyA inhibitor, DAX1 inh-2)

Screening data deposited in PubChem by several laboratories.
